Source: PubChem
An excerpt weighted towards active compounds, which were near 2.9% of everything screened.
FXN GAA850 act: FXN promoter activators, primary screen, cell-based, luciferase luminescence, HEK293 lucGAA850. HEK293 lucGAA850 FXN promoter luciferase reporter, 24 h; percent of 10 µM SAHA response. activation, % at 6 µM. actives 0.56% (n = 360,000);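 active means activation above the average of all compounds screened plus 3 SD, cutoff fixed separately per campaign, cut at about 7.5% in these data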;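 further: 0% = DMSO wells and 100% = 10 µM SAHA wells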
proKLK7 act: proKLK7 zymogen activators, primary screen, biochemical, fluorescence intensity. actives 0.9% (n = 370,000). activation, % at 7 µM. purified proKLK7, EDANS-DABCYL substrate fluorescence; 100% is mature enzyme control, 0% vehicle. Kallikrein-7 (Homo sapiens), P49862;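 active means activation above the mean of all tested compounds plus 3 SD, computed per campaign excluding outliers beyond control limits, cut at about 13% in these data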
SMARCA2 activ: SMARCA2 (BRM) function activators, primary screen, cell-based, luminescence, high throughput; actives 1% (n = 370,000); MG213 cells, MMTV-luciferase reporter, dexamethasone, overnight; AID 652017, 2013; activation, % at 9.1 µM; in the data active means activation above about 7.8%;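 further: 0% = vehicle wells and 100% = reference activator wells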
FAS-TE inh: FAS thioesterase domain inhibitors, primary screen, biochemical, fluorescence intensity, uHTS. recombinant FAS-TE, OMFH fluorogenic substrate, fluorescence endpoint. inhibition, % at 15 µM. actives 0.67% (n = 360,000);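 active means compounds whose normalised, plate-corrected inhibition of enzyme fluorescence in the single-dose primary screen is 50% or more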;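 further: 0% = DMSO with enzyme and 100% = substrate without enzyme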
GAA30 FXN cntr: GAA30 FXN promoter activators, confirmation, counter-screen for GAA850 frataxin promoter activator project, cell-based, luminescence, HEK293, lucGAA30, triplicate | activation, % at 6 µM | HEK293 lucGAA30 FXN promoter luciferase, 24 h; DMSO = 0%, 5 µM ipriflavone = 100% | shares compounds with FXN GAA850 act | actives 66% (n = 1,900) | AID 588350, 2011;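 active means mean activation above the mean of solvent-only control wells plus 3 SD, cut at about 22% in these data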;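 further: counterscreen of GAA850 promoter hits where activity marks nonselective or luminescence artifacts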
GAA850 confirm: FXN GAA850 promoter activators in reporter cells, confirmation, cell-based, luminescence, HEK293 lucGAA850, triplicate | shares compounds with FXN GAA850 act | HEK293 lucGAA850 FXN promoter luciferase reporter, 24 h; 100% = activation by SAHA | activation, % at 6 µM | actives 86% (n = 1,900) | AID 588351, 2011;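 active means mean activation above a set limit taken from the primary screen, cut at about 8% in these data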;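 further: 0% = DMSO wells and 100% = 10 µM SAHA wells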
* marks the source's active call; other numbers are inactive results; · = not tested or not shown; ! = not active in a repeat.

SMILES	FXN GAA850 act	proKLK7 act	SMARCA2 activ	FAS-TE inh	GAA30 FXN cntr	GAA850 confirm
O=C(O)c1ccc(CSc2nnnn2-c2ccc(F)cc2)cc1	2	0	0	-8	·	·
CCOC(=O)/C(C#N)=C/Nc1ccccc1OC	8.0*	0	4	0	92*	29*
CCc1ccccc1Nc1nc(N)nc(CSCC(=O)Nc2ccc(C)c(C)c2)n1	12*	0	-1	-2	30*	16*
Cc1ccc(C(=O)NCCc2csc(-c3cccnc3)n2)cc1	20*	0	3	-8	76*	27*
O=C(N/N=C/C(Br)=C\c1ccccc1)c1ccc2nc[nH]c2c1	8.5*	0	2	-10	38*	19*
C=C(C)[C@@H]1C2=CC(C(=O)OC)=C(C[C@H](C(=C)C)[C@H]3O[C@H]3C3=C[C@H]1OC3=O)O2	15*	1	5	0	-44	3
CC1(Cc2ccc(F)cc2)C(=O)Nc2ccc(S(=O)(=O)NC3CCCCC3)cc21 (stereo unspecified)	9.7*	0	-5	15	0	7
CC1CC(=O)NN=C1c1ccc(N(C)C)c([N+](=O)[O-])c1 (stereo unspecified)	7.8*	0	3	-7	26*	22*
NNC(=O)c1ccc2nc(-c3ccc(Br)cc3)cn2c1	1	5	7	0	·	·
CCN1C(=O)[C@H]2[C@@H](c3ccc(C)cc3)N3C(=O)N(c4ccccc4)C(=O)[C@@]3(Cc3ccccc3)[C@H]2C1=O	-3	1	2	2	·	·
O=C(Nc1ccc2c(c1)OCO2)c1nn(-c2ccccc2)c(=O)c2ccccc12	-2	1	-1	18	·	·
CCOC(=O)C1(C)CCN1C(=O)c1ccc(Cl)cc1Cl (stereo unspecified)	1	0	-2	-4	·	·
CCCn1cnc2c(SCc3ccccc3)nc(N)nc21	6	1	3	-8	·	·
CN(C)Cc1nc2ccccc2c(=O)n1Cc1nc(-c2cccc([N+](=O)[O-])c2)cs1	2	0	-1	29	·	·
COc1ccc(-n2nc(C(=O)NCC(=O)NC3CCCCCC3)c3ccccc3c2=O)cc1OC	1	0	-3	4	·	·
Cc1cnc(C(=O)OCC(=O)N2CCN(S(=O)(=O)c3ccc(Cl)cc3)CC2)cn1	0	-1	-2	-7	·	·
Cc1cc(Oc2ccc3ccccc3c2)nc(SCC(=O)c2ccccc2)n1	-1	1	-3	30	·	·
O=C1[C@H]2[C@@H](c3ccc(F)cc3)N3C(=O)N(c4cccc(F)c4)C(=O)[C@@]3(Cc3ccccc3)[C@H]2C(=O)N1C1CCCCC1	11*	1	2	46	28*	14*
COc1ccccc1-n1c(SCC(=O)NC2CCS(=O)(=O)C2)nc2ccccc2c1=O (stereo unspecified)	0	0	-5	-6	·	·
c1ccc(Cn2cnc3ccccc32)cc1	11*	-1	2	-4	120*	44*
COc1ccc(OC(F)(F)F)cc1CC1(C)C(=O)Nc2ccc(-c3ccsc3)cc21 (stereo unspecified)	13*	-1	-2	28	17	9.0*
Cc1c(C(=O)OCCOC(C)C)[nH]c2c1C(=O)CC(c1ccco1)C2 (stereo unspecified)	0	·	·	0	·	·
COc1cc2c3c(cccc3c1)C(=O)N(CCN1CCCC1)C2=O	27*	-12	0	-5	-29	131*
CCN(CC)c1ccc(C2=NNC(=O)CC2C)cc1[N+](=O)[O-] (stereo unspecified)	6	0	-1	-6	·	·
COc1ccc(N2C(=O)C3CCCN3C2c2cccc(Br)c2)cc1 (stereo unspecified)	12*	0	0	-3	19	8.8*
SMILES	FXN GAA850 act	proKLK7 act	SMARCA2 activ	FAS-TE inh	GAA30 FXN cntr	GAA850 confirm
CC(=O)c1ccc(OC2(C)CCN(Cc3cc4ccccc4[nH]3)C2)cc1 (stereo unspecified)	4	0	2	-10	·	·
COc1ccc(CC(C)NCC(O)c2ccc(O)c(NC=O)c2)cc1 (stereo unspecified)	8.0*!	1	20*!	-12	16	27*
CN=C1S/C(=C\c2ccc(O)c(Br)c2)C(=O)N1C	4	0	1	-2	·	·
CCOC(=O)c1ccc(N2Cc3ccccc3C2=NC(=O)c2cccs2)cc1	9.3*	-1	0	18	53*	23*
CC(C)C[C@@]12C(=O)N(c3cccc(Br)c3)C(=O)N1[C@H](c1ccc(F)cc1)[C@@H]1C(=O)N(C3CCCCC3)C(=O)[C@@H]12	11*	0	1	86*	17	10.0*
CCOC(=O)c1sc(-c2ccc(Br)cc2)cc1N	16*	-3	3	27	117*	43*
CCN(C(=O)c1ccco1)c1nc(-c2ccc(OC)cc2)cs1	8.3*	1	2	32	110*	37*
COc1ccccc1Nc1nc(Cl)c(C=O)s1	11*	0	3	-8	53*	47*
O=C(Nc1ncc(Cc2cccc(Cl)c2)s1)C1CCCO1 (stereo unspecified)	8.2*	0	6	-21	87*	28*
COc1ccc(OC(F)(F)F)cc1CC1(C)C(=O)Nc2cccc(Cl)c21 (stereo unspecified)	3	0	-1	23	·	·
O=C(CSc1nnnn1-c1ccc(F)cc1)c1ccc(O)c(O)c1	12*	0	-2	-1	31*	17*
CC(C)(C)c1nnc(NC(=O)Cc2ccc(Br)cc2)s1	2	0	-3	0	·	·
C(/C=C/C=C/Nc1ccccc1)=Nc1ccccc1	1	0	0	-7	·	·
CC1CC1C(=O)OCc1cc(=O)n2cc(Br)ccc2n1 (stereo unspecified)	4	1	3	4	·	·
Cc1ccccc1-c1ccc(C(=O)Nc2cccc(F)c2)o1	7.7*	0	5	22	57*	17*
CC(=O)NCCC(=O)Nc1sc2c(c1-c1nc3ccccc3[nH]1)CCCC2	0	2	2	1	·	·
O=C(CSc1ncn[nH]1)Nc1c(F)cc(F)cc1Br	14*	0	0	-12	4	0
Cc1ccc(N2C(=O)N3[C@H](c4ccc(F)cc4)[C@@H]4C(=O)N(C5CCCCC5)C(=O)[C@@H]4[C@]3(Cc3ccccc3)C2=O)cc1	12*	0	1	45	31*	11*
C/[N+]([O-])=C\C1C(=O)CCCC1=O	0	0	0	-4	·	·
COc1ccc(OC(F)(F)F)cc1CC1(C)C(=O)Nc2ccc(S(=O)(=O)NC3CCCCC3)cc21 (stereo unspecified)	17*	0	-3	20	15	14*
O=C(N/N=C/C(Br)=C/c1ccccc1)C(O)c1ccccc1 (stereo unspecified)	6	0	6	-6	·	·
C=CCn1c(SC(C)C(=O)NCCC2=CCCCC2)nc2ccccc2c1=O (stereo unspecified)	10*	0	0	21	20	9.5*
CC(C)(C#N)Nc1ccccc1	4	-1	-4	-10	·	·
